Coupling enz – inhibits coupling enzyme system, counter-screen for aldolase hits. coupling enzyme system counterscreen, AmpLite Red fluorescence. activity change, negative = inhibition, % at 58.2 µM, hits read low. actives 0.67% (n = 290,000). AID 2472; in the data active = activity change below about -30%
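Counterscreen lacking aldolase: glyceraldehyde-3-phosphate coupling-enzyme reagent preincubated 10 min at RT with compound (at 57.5 uM final), then substrate/coupling system with AmpLite Red added; fluorescence read at 525/598 nm after 20 min RT.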
G9a inh – blocks human histone lysine methyltransferase G9a. G9a H3K9 monomethylation, AlphaScreen, 2 h. AID 504332. Potency, µM (series often up to 102 µM), for the others: top-dose activity, negative = inhibition, actives largely listed as inhibitors. Q96KQ7. actives 8.8% (n = 350,000); note: potency is the fitted concentration of half-maximal effect; nearly all actives have a fitted effect of over 75% in size
Target sequence (Q96KQ7 913-1193 limits assumed): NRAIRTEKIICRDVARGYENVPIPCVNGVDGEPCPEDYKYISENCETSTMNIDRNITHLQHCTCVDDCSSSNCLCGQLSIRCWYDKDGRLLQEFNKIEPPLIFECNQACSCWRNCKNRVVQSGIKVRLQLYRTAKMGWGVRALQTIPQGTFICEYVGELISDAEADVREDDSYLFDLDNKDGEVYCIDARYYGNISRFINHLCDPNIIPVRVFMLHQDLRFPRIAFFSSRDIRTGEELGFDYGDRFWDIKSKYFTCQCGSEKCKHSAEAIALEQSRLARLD
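Methyltransferase reactions run at room temperature for 2 h (20 nM enzyme, 500 nM biotin-H3K9 peptide, 20 uM SAM) after a 15 min compound preincubation; product detected by AlphaScreen beads and anti-H3K9me1 antibody.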
Tau fibril ThT – tau fibrillization inhibition (ThT binding); recombinant tau K18 P301L, heparin-induced fibrillization, ThT fluorescence; P10636; Potency, µM (doses to about 57.4 µM), inactives show at the highest dose activity, negative = inhibition, most hits filed as inhibitors; AID 1460; actives 2.1% (n = 270,000); note: potency is the fitted concentration of half-maximal effect; nearly all actives have a fitted effect of over 55% in size
Target sequence (P10636 561-689 P618L limits assumed): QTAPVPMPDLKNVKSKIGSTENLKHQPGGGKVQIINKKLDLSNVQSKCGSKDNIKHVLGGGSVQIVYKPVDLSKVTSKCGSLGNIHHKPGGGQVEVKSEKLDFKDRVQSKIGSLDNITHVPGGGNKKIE
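In this qHTS, human K18 P301L tau is incubated with compound and heparin for 6 hr at 37 C, and Thioflavin T fluorescence then reports fibril load.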
Sfp PPTase inh – blocks B. subtilis Sfp PPTase activity. Potency, µM, inactives show largest response in the series, negative = inhibition, most hits filed as inhibitors. actives 3.5% (n = 310,000). Biochemical Sfp PPTase activity, qHTS;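 note: the enzyme is Sfp with the accession as filed and its product quenches rhodamine fluorescence; potency is the fitted concentration of half-maximal effect; 0% = enzyme reaction without inhibitor and -100% = no enzyme wells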
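Fluorescence-quenching assay: 15 nM Sfp-PPTase preincubated 15 min at room temperature with compound, then 5 uM rhodamine-CoA and 12.5 uM BHQ-2-labelled YbbR peptide added. Fluorescence (ex 525/em 598 nm) read at start and after 30 min; difference gives rate.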
Tau fibril FP – tau fibrillization inhibition (FP) | P10636 | Potency, µM (titrated, usually from 57.7 µM), for the others: at the highest dose activity, negative = inhibition, actives largely listed as inhibitors | actives 0.39% (n = 280,000) | K18 P301L tau heparin fibrillization, Alexa594 FP, 6 h; note: potency is the fitted concentration of half-maximal effect; nearly all actives have a fitted effect of over 55% in size
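FP of Alexa 594-tau after heparin (20 uM) induction. Substrate: human K18 P301L, 15 uM unlabeled, 0.24 uM labeled. Buffer 100 mM sodium acetate pH 7. 6 hr, 37 C.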
Tau fluor cs – counter-screen for tau fibril formation inhibitors; tau K18 P301L (four-repeat tau fragment) Alexa594 fluorescence, heparin fibrillization; Potency, µM (top dose mostly 57.7 µM), without a hit: top-dose activity change, negative = decrease; actives 0.93% (n = 280,000); AID 1463; note: potency is the fitted concentration of half-maximal effect; nearly all actives have a fitted effect of over 55% in size
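Human K18 P301L tau (15 uM unlabeled plus 0.24 uM Alexa 594-labeled, final) in 100 mM sodium acetate pH 7 was mixed with compound and 20 uM heparin and incubated 6 hr at 37 C.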
Starred values were filed as active, the others as inactive; ? = inconclusive; . = no result given; ! = not active in a repeat; [ ] = remark or other dose. In the library only some 11% were active in any assay of this set; here they are far more common. Unless noted, calls come from the whole dose curve; as a rule, active = well fitted curve in the direction sought with a large enough effect; inconclusive = small, poorly fitted or top-dose-only effect, or another doubt; inactive = no such curve, though single readings can be large; an effect the other way counts as inactive or inconclusive. Unless noted, % is set by controls: 0 for no effect and ±100 for the full control effect.

SMILES | Coupling enz | G9a inh | Tau fibril ThT | Sfp PPTase inh | Tau fibril FP | Tau fluor cs
O=C(NCCc1ccccc1Cl)c1ccc2c(c1)nc1n2CCCCC1 | . | 16%[59 µM] | ? | . | 0% | 1%
CC(=O)NC1=NC(=O)/C(=C/c2cn(C(C)=O)nc2-c2ccccc2)S1 | 2 | 8.9µM* | 28µM* | 28µM* | ? | -22%
CCN(C(=O)c1ccc(S(=O)(=O)N2CCOCC2)cc1)C1CCS(=O)(=O)C1 (centres undefined) | . | 0%[59 µM] | . | . | . | .
O=[N+]([O-])c1ccc(Cl)c(/C=N/N2CCN(Cc3ccccc3)CC2)c1 | . | 40µM* | ? | 6% | 5% | -30%
O=[N+]([O-])c1ccc(Cl)c(/C=N/N2CCN(Cc3ccccc3Cl)CC2)c1 | 0 | 45µM* | -22% | 5% | -2% | -24%
O=C(O)CCNS(=O)(=O)c1ccc2c(c1)OCCCO2 | 3 | ? | 2% | 8% | -1% | 4%
Nc1[nH]c(=O)[nH]c(=O)c1N=Nc1cccc(Cl)c1 | 2 | . | 7% | -20% | 0% | 0%
Cc1ncoc1C(=O)N1CCc2c([nH]c3ccccc23)C1c1ccccc1F (centres undefined) | -2 | 40µM* | ? | 2% | -4%[2.34 µM] | -13%
O=C(CCc1nnc2n(Cc3ccccc3Cl)c(=O)c3ccccc3n12)Nc1ccccc1 | . | -4%[59 µM] | 11% | . | -7% | 3%
N#CC1=C2N=C(N)c3ccccc3N2C2=C(C(=O)CCC2)C1c1ccccc1F (centres undefined) | -3 | -39% | . | 5% | 13% | -28%
Nc1nc(Nc2ccccc2)nc(NCc2ccco2)c1[N+](=O)[O-] | 0 | 40µM* | ? | -15% | ? | 13µM*[quencher]
Oc1c(C(c2ccccc2F)N2CCCCC2)sc2nc(-c3ccco3)nn12 (centres undefined) | . | -46%[59 µM] | -9% | . | -6% | -4%
CCCCn1c(=O)c2oc3ccccc3c2n(CC(=O)Nc2cccc(Cl)c2C)c1=O | . | 6%[59 µM] | 6% | . | -7% | -5%
CC(C)N1CCc2c(sc(NC(=O)c3ccc(S(=O)(=O)N4CCOCC4)cc3)c2C#N)C1 | -1 | 32µM* | -16% | -17% | -7% | 1%
O=C(CCc1ccc(O)c(O)c1)N/N=C/c1ccc2c(c1)OCO2 | . | . | . | 40µM* | . | .
Cn1c2c(c(=O)n(C)c1=O)C(CC(=O)Nc1ccccc1)C(=O)N2 (centres undefined) | 1 | -22%[59 µM] | 1% | 31% | 5% | 5%
CC1(C)O[C@H]2[C@@H](O1)[C@@H](C(=O)Nc1ccccc1O)O[C@@H]1OC(C)(C)O[C@@H]12 | . | 1µM* | 5% | . | 5% | 0%
COc1cc2ncnc(NCc3cccc(F)c3F)c2cc1OC | -1 | 45µM* | . | -1% | . | .
Cc1ccc(C)c(-n2cc(-c3ccc(Cl)cc3)nc2SCC(=O)NC2CCS(=O)(=O)C2)c1 (centres undefined) | 0 | 45µM* | ? | 8% | 7% | -19%
O=C(C1=C(O)C(=O)N(c2ncccn2)C1c1ccc(Cl)c(Cl)c1)c1ccco1 (centres undefined) | -1 | 40µM* | 18µM* | 56µM* | ? | ?
COc1ccccc1N1CCN(C[C@@H](O)COc2cccc3ccccc23)CC1 | -6 | -6%[21.5 µM] | ? | -17% | 3% | -29%
COc1ccccc1CNS(=O)(=O)c1cc2c3c(c1)C(C)C(=O)N3CCC2 (centres undefined) | . | 18% | . | 18% | . | .
COc1ccc(Oc2cn[nH]c2-c2ccc(OCC(=O)NN)cc2O)cc1 | 0 | -31% | . | 0% | . | .
CC1(C)CC(NC(=O)Nc2ccc([N+](=O)[O-])cc2)CC(C)(C)N1 | 2 | 4% | 0% | -1% | 1% | 2%
N[C@@H](CO)c1nnc([C@H](Cc2ccc(O)cc2)NC(=O)C2CCNCC2)o1 | 2 | -7%[12.7 µM] | -7% | -26% | -1% | -3%
SMILES | Coupling enz | G9a inh | Tau fibril ThT | Sfp PPTase inh | Tau fibril FP | Tau fluor cs
C=CCN1C(=O)/C(=C/c2ccc(-c3ccc(F)cc3)o2)SC1=S | -3 | ? | . | 56µM* | . | .
Cc1ccc(/C=N/Nc2nc3ccccc3[nH]2)s1 | -2 | 22%[59 µM] | 7.9µM* | -9% | ? | ?
CN1CCN(S(=O)(=O)c2ccc(Cl)s2)CC1 | . | ? | . | -7% | . | .
CCCCC/C=C\CC(O)/C=C/c1cccc(CC(O)CCCCO)n1 (centres undefined) | 1 | 17µM*! | -5% | 28% | -10% | -9%
COc1ccc(N2CCN(c3oc(-c4ccco4)nc3C#N)CC2)cc1 | -4 | 25µM* | -15% | -5% | -3% | -26%
COc1cc(/C=C2\C(=N)N3N=C(N4CCOCC4)SC3=NC2=O)ccc1OC(=O)c1ccccc1 | -2 | 20µM* | . | -26% | . | .
CN(CCC1CCOCC1)C(=O)CC1C(=O)NCCN1Cc1ccccc1F (centres undefined) | -6 | 8.9µM* | . | 3% | . | .
COc1ccc(CNC(=O)/C=C/c2ccco2)cc1OC | 1 | 45µM* | -16% | 45µM* | -13% | -8%
C/C(CC(=O)N1CCN(C=O)CC1)=N\NC(=O)c1cc2ccccc2cc1O | -12 | ? | 25µM* | -28% | ? | ?
Cc1ccc(/C=N/NC(=S)N2CCOCC2)cc1 | -6 | 28µM* | -3% | -8% | -2% | 1%
CSc1ccc(/C=N/N2CCN(Cc3ccc(C)cc3C)CC2)cc1 | 2 | ? | ? | -4% | 8% | ?
Cc1ccc(C)c(S(=O)(=O)NC2CCSC2=O)c1 (centres undefined) | . | -2% | . | . | . | .
S=c1[nH]nc(COc2ccc(Cl)cc2)o1 | 24 | 4µM* | 2% | ? | -10% | -3%
CN1CCC(NC(=S)Nc2cccc([N+](=O)[O-])c2)CC1 | 0 | 45µM* | -12% | -4% | -2% | -9%
Cc1cccc(N=Nc2ccc(O)c3ncccc23)c1 | -7 | 7.1µM* | 2µM* | -3% | ? | -26%
Cc1c(C(=O)Nc2ccc(-c3nnc4n3CCCCC4)cc2)oc2c1ccc1ccccc12 | 0 | 50µM* | ? | ? | 5% | ?
COc1ccc(S(=O)(=O)NCC2CCCN(C(=O)CSC)C2)cc1 (centres undefined) | 0 | -2% | . | 20% | . | .
[O-]/C(=C(\C(=S)Nc1cccc2ccccc12)[n+]1ccccc1)c1ccc2c(c1)OCCO2 | -46* | 8.9µM* | 13µM* | 45µM* | ? | ?
COc1ccccc1NC(=O)c1c(NCc2ccc(C)o2)sc2c1CCCCC2 | . | 1.3µM* | 25µM* | . | ? | ?
Cc1nc2ccccc2n1S(=O)(=O)c1ccc(F)cc1 | 3 | 4%[59 µM] | . | 13% | . | .
Cc1cc(C)nc(SCc2csc(-c3ccccc3)n2)n1 | -1 | 34%[59 µM] | ? | -17% | -12% | -18%
